Out of some 5,500 compounds screened, about 2,000 (36%) were called active. Roughly 18% stayed inconclusive and do not appear here. Rule as the data show it: active = normalized growth mostly below about 0.91 (no sharp cut-off); inconclusive = no clear call, values can overlap the other calls; inactive = mostly above about 0.92. The list shows a part of the results.
Test: chemical genetic growth profiling, strain panel (AID 1159580);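 also: tested at 20 µM; growth read once vehicle control cultures reached saturation at 30 °C; 1 = growth at the plate median or of vehicle wells; lower values mean less growth of the strain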
Conditions: growth OD

Measured: normalized growth

CCCCCCCCNC(C)C(O)c1ccc(SC(C)C)cc1 (stereo not drawn)
active: S. cerevisiae deletion strains, locus YKL009W, strain mrt4, active compounds read low 0.843 | S. cerevisiae deletion strains, locus YKL160W, strain elf1, active compounds read low 0.0721 | S. cerevisiae deletion strains, locus YKL190W, strain CNB1, active compounds read low 0.0442 | S. cerevisiae deletion strains, locus YKR001C, strain vps1, active compounds read low 0.0592 | S. cerevisiae deletion strains, locus YKR026C, strain gcn3, active compounds read low 0.0783 | S. cerevisiae deletion strains, locus YKR091W, strain srl3, active compounds read low 0.0575 | S. cerevisiae deletion strains, locus YLL001W, strain dnm1, active compounds read low 0.0576 | S. cerevisiae deletion strains, locus YLL026W, active compounds read low 0.0545 | S. cerevisiae deletion strains, locus YLL041C, strain sdh2, active compounds read low 0.0563 | S. cerevisiae deletion strains, locus YLR027C, strain aat2, active compounds read low 0.053 | S. cerevisiae deletion strains, locus YLR039C, strain RIC1, active compounds read low 0.0765 | S. cerevisiae deletion strains, locus YLR058C, strain SHM2, active compounds read low 0.0441 | S. cerevisiae deletion strains, locus YLR102C, strain apc9, active compounds read low 0.0595 | S. cerevisiae deletion strains, locus YLR221C, strain rsa3, active compounds read low 0.0556 | S. cerevisiae deletion strains, locus YLR258W, strain gsy2, active compounds read low 0.0584 | S. cerevisiae deletion strains, locus YLR262C, strain YPT6 (second series), active compounds read low 0.0924 | S. cerevisiae deletion strains, locus YLR262C, strain YPT6, active compounds read low 0.0999 | S. cerevisiae deletion strains, locus YLR268W, strain sec22, active compounds read low 0.0594 | S. cerevisiae deletion strains, locus YLR320W, strain mms22, active compounds read low 0.0684 | S. cerevisiae deletion strains, locus YLR330W, strain CHS5, active compounds read low 0.0493 | S. cerevisiae deletion strains, locus YLR342W, strain FKS1 (second series), active compounds read low 0.06 | S. cerevisiae deletion strains, locus YLR342W, strain FKS1, active compounds read low 0.0614 | S. cerevisiae deletion strains, locus YLR357W, strain rsc2, active compounds read low 0.111 | S. cerevisiae deletion strains, locus YLR370C, strain arc18, active compounds read low 0.0598 | S. cerevisiae deletion strains, locus YLR371W, strain rom2, active compounds read low 0.0595 | S. cerevisiae deletion strains, locus YLR384C, strain iki3, active compounds read low 0.0596 | S. cerevisiae deletion strains, locus YLR418C, strain cdc73, active compounds read low 0.0837 | S. cerevisiae deletion strains, locus YML016C, strain PPZ1, active compounds read low 0.0438 | S. cerevisiae deletion strains, locus YML032C, strain rad52, active compounds read low 0.0627 | S. cerevisiae deletion strains, locus YML120C, strain ndi1, active compounds read low 0.0554 | S. cerevisiae deletion strains, locus YML124C, strain tub3, active compounds read low 0.0561 | S. cerevisiae deletion strains, locus YMR058W, strain fet3, active compounds read low 0.0583 | S. cerevisiae deletion strains, locus YMR078C, strain ctf18, active compounds read low 0.0681 | S. cerevisiae deletion strains, locus YMR125W, strain sto1, active compounds read low 0.0638 | S. cerevisiae deletion strains, locus YMR129W, active compounds read low 0.057 | S. cerevisiae deletion strains, locus YMR205C, strain PFK2, active compounds read low 0.0745 | S. cerevisiae deletion strains, locus YMR223W, strain ubp8, active compounds read low 0.0556 | S. cerevisiae deletion strains, locus YMR231W, strain pep5, active compounds read low 0.0629 | S. cerevisiae deletion strains, locus YMR263W, strain SAP30, active compounds read low 0.0563 | S. cerevisiae deletion strains, locus YMR307W, strain GAS1, active compounds read low 0.113 | S. cerevisiae deletion strains, locus YNL067W, strain RPL9B, active compounds read low 0.0464 | S. cerevisiae deletion strains, locus YNL071W, strain lat1, active compounds read low 0.0586 | S. cerevisiae deletion strains, locus YNL128W, strain TEP1, active compounds read low 0.0711 | S. cerevisiae deletion strains, locus YNL209W, strain ssb2, active compounds read low 0.057 | S. cerevisiae deletion strains, locus YNL233W, strain BNI4, active compounds read low 0.0511 | S. cerevisiae deletion strains, locus YNL248C, strain rpa49, active compounds read low 0.0589 | S. cerevisiae deletion strains, locus YNL250W, strain rad50, active compounds read low 0.849 | S. cerevisiae deletion strains, locus YNL271C, strain bni1, active compounds read low 0.501 | S. cerevisiae deletion strains, locus YNL298W, strain CLA4, active compounds read low 0.357 | S. cerevisiae deletion strains, locus YNL307C, strain MCK1, active compounds read low 0.0662 | S. cerevisiae deletion strains, locus YNL322C, strain KRE1 (second series), active compounds read low 0.0644 | S. cerevisiae deletion strains, locus YNR049C, strain mso1, active compounds read low 0.0544 | S. cerevisiae deletion strains, locus YNR052C, strain pop2, active compounds read low 0.0594 | S. cerevisiae deletion strains, locus YOL006C, strain TOP1, active compounds read low 0.0984 | S. cerevisiae deletion strains, locus YOL012C, strain htz1 0.143 | S. cerevisiae deletion strains, locus YOL147C, strain pex11, active compounds read low 0.056 | S. cerevisiae deletion strains, locus YOR001W, strain rrp6, active compounds read low 0.0598 | S. cerevisiae deletion strains, locus YOR061W, strain CKA2, active compounds read low 0.0463 | S. cerevisiae deletion strains, locus YOR069W, strain VPS5, active compounds read low 0.0445 | S. cerevisiae deletion strains, locus YOR070C, strain gyp1, active compounds read low 0.0552 | S. cerevisiae deletion strains, locus YOR080W, strain dia2, active compounds read low 0.0613 | S. cerevisiae deletion strains, locus YOR083W, strain WHI5, active compounds read low 0.0558 | S. cerevisiae deletion strains, locus YOR106W, strain vam3, active compounds read low 0.0599 | S. cerevisiae deletion strains, locus YOR136W, strain idh2, active compounds read low 0.0657 | S. cerevisiae deletion strains, locus YOR144C, strain elg1, active compounds read low 0.0549 | S. cerevisiae deletion strains, locus YOR184W, strain ser1, active compounds read low 0.0604 | S. cerevisiae deletion strains, locus YOR265W, strain rbl2, active compounds read low 0.056 | S. cerevisiae deletion strains, locus YOR270C, strain vph1, active compounds read low 0.0763 | S. cerevisiae deletion strains, locus YOR290C, strain snf2, active compounds read low 0.0566 | S. cerevisiae deletion strains, locus YOR316C, strain cot1, active compounds read low 0.057 | S. cerevisiae deletion strains, locus YPL051W, strain arl3, active compounds read low 0.0586 | S. cerevisiae deletion strains, locus YPL055C, strain LGE1, active compounds read low 0.0576 | S. cerevisiae deletion strains, locus YPL078C, strain atp4, active compounds read low 0.0619 | S. cerevisiae deletion strains, locus YPL106C, strain sse1, active compounds read low 0.0837 | S. cerevisiae deletion strains, locus YPL240C, strain hsp82, active compounds read low 0.0552 | S. cerevisiae deletion strains, locus YPR119W, strain clb2, active compounds read low 0.0589 | S. cerevisiae deletion strains, locus YPR163C, strain tif3, active compounds read low 0.0677 | S. cerevisiae deletion strains, locus YPR167C, strain met16, active compounds read low 0.0591 | S. cerevisiae deletion strains, strain wtn01, active compounds read low 0.0573 | S. cerevisiae strains, strain wild type, active compounds read low 0.0449
inactive: S. cerevisiae deletion strains, locus YKL068W, active compounds read low 1.02 | S. cerevisiae deletion strains, locus YKL085W, strain MDH1 (second series), active compounds read low 0.936 | S. cerevisiae deletion strains, locus YKL085W, strain MDH1, active compounds read low 0.936 | S. cerevisiae deletion strains, locus YLR113W, strain HOG1, active compounds read low 1.04 | S. cerevisiae deletion strains, locus YNL183C, strain NPR1, active compounds read low 0.916 | S. cerevisiae deletion strains, locus YOR231W, strain MKK1, active compounds read low 0.892 | S. cerevisiae deletion strains, locus YPL256C, strain CLN2, active compounds read low 0.981 | S. cerevisiae deletion strains, locus YPR141C, strain kar3, active compounds read low 1.06

Source: PubChem BioAssay AID1159580 (chemical genetic matrix, 2015)
